Assay results from PubChem BioAssay (Tox21).
Inconclusive results are not listed. Unmarked numbers belong to inactive results. The source made the active and inactive calls. Calls come from the whole dose curve; as a rule, active = well fitted activation curve with a large enough effect in the repeat runs; inconclusive = weak or mixed curves; inactive = flat fitted curve, though single readings scatter.

Assay: A CellTox Green Cytotoxicity Assay to monitor cytotoxicity in HEK293 cells - 40 hour (AID 1224871); note: nearly all actives have a fitted effect of over 45% in size
Conditions: CellTox Green fluorescence; series mostly up to 76.8 µM; cytotoxicity increase: at the top concentration
From the text: National Center for Advancing Translational Sciences [NCATS]
NIH Chemical Genomics Center [NCGC]
U.S. Environmental Protection Agency [EPA]
National Institutes of Environmental Health Sciences [NIEHS]
National Toxicology Program [NTP]
Cell-based models are critical for drug discovery. Determining the natural cytotoxic effects resulting from test compounds is an essential research activity. A CellTox Green Cytotoxicity Assay to monitor cytotoxicity in real time of continues cell culture during 40 hours of the compound treatment was used to screen Tox21 10K library compounds in Hek293 cells. CellTox Green Cytotoxicity Assay is a nonlytic, homogeneous, biofluorescent method to measure cytotoxicity in cell culture after experimental manipulation. The assay system uses a proprietary asymmetric cyanine dye that is excluded from viable cells but preferentially stains the dead cell's DNA. […] Viable cells produce no appreciable increases in fluorescence. Therefore, the fluorescence signal produced by the binding interaction with dead cell DNA is proportional to cytotoxicity.
The mixture of Hek293 cell suspension and reagents were dispensed at 600cells/6 ul/well in 1536-well tissue culture treated black solid bottom plates using a Multidrop dispenser. After the assay plates were incubated at a 37 C/5% CO2 incubator for 5 hours, 23 nL of compounds dissolved in DMSO, positive and negative controls was transferred to the assay plate by a pintool work station. The plates were incubated at 37 C for 40 hours. The fluorescence intensity were measured at 0h, 8h, 16h, 24h, 32h and 40h time points using ViewLux plate reader during compound treatment.
% is set by controls: 0 for no effect and ±100 for the full control effect; potency is the fitted concentration of half-maximal effect.

| Structure (SMILES) | cytotoxicity increase | Potency |
| --- | --- | --- |
| CCCCCCCCCCOC(=O)c1ccccc1C(=O)OCCCCCCCCCC | -6.57% | – |
| COC(=O)c1cncn1C(C)c1ccccc1 (stereo not given) | -5.14% [at 35.3 µM] | – |
| CN(C)c1ccc(N(C)C)cc1 | -0.157% | – |
| CC(C)(OO)c1ccccc1 | 14.4% | – |
| CC(O)(CS(=O)(=O)c1ccc(F)cc1)C(=O)Nc1ccc(C#N)c(C(F)(F)F)c1 (stereo not given) | -1.99% [at 35.3 µM] | – |
| NNC(=O)c1cccnc1 | -1.4% | – |
| CN1C(=O)NC(=O)C(C)(C2=CCCCC2)C1=O (stereo not given) | -2.31% [at 35.3 µM] | – |
| CCCCCCCCOC(=O)c1ccc(C(=O)OCCCCCCCC)c(C(=O)OCCCCCCCC)c1 | 2.65% | – |
| O=[N+]([O-])c1ccccc1CCl | 0.524% | – |
| CCOC(=O)[C@]1(c2ccccc2)Oc2ccccc2[C@@H]1N | 0.911% | – |
| CC(C)=CCOc1c2occc2cc2ccc(=O)oc12 | -14.4% [at 35.3 µM] | – |
| NCC(CC(=O)O)c1ccc(Cl)cc1 (stereo not given) | -18.6% [at 0.29 µM] | – |
| O=Cc1ccc(Cl)cc1Cl | 8.39% | – |
| CC1C(=O)C[C@]2(C(C)C)C[C@H]12 (stereo not given in full) | 3.67% | – |
| ClCc1cccc(Cl)c1 | 1.79% [at 35.3 µM] | – |
| N#CCC#N | 24.4% | – |
| CC(=O)c1cc2c(cc1C)C(C)(C)C(C)CC2(C)C (stereo not given) | – | 19.5 µM (active) |
| II | – | 38.9 µM (active) |
| OCCCBr | 3.52% | – |
| N#C/C(N)=C(/N)C#N | -9.35% | – |

| Structure (SMILES) | cytotoxicity increase | Potency |
| --- | --- | --- |
| CCCCN=C=O | -8.71% | – |
| O=C1C(Cl)C(CCl)CN1c1cccc(C(F)(F)F)c1 (stereo not given) | 4.8% | – |
| Nc1ccc(N=Nc2ccc(-c3ccc(N=Nc4c(S(=O)(=O)O)cc5cc(S(=O)(=O)O)c(N=Nc6ccccc6)c(O)c5c4N)cc3)cc2)c(N)c1 | 5.09% [at 35.3 µM] | – |
| CC(=O)CCC(C)=O | 1.05% | – |
| CC(C)N(CCC(C(N)=O)(c1ccccc1)c1ccccn1)C(C)C (stereo not given) | -4.91% [at 35.3 µM] | – |
| CCOP(=O)(OCC)O/C(=C/Cl)c1ccc(Cl)cc1Cl | 22% | – |
| c1ccc(C2CC2)c(OCC2=NCCN2)c1 | 9.26% [at 35.3 µM] | – |
| N#Cc1ccc(Cl)cc1 | -9.04% | – |
| CC1Sc2c(C(=O)O)c(=O)c3cc(F)c(N4CCNCC4)cc3n21 (stereo not given) | -5.97% [at 35.3 µM] | – |
| CCC(C)(NC(=O)c1cc(Cl)c(C)c(Cl)c1)C(=O)CCl (stereo not given) | – | 43.9 µM (active) |
| O=C(NCc1cccnc1)Nc1ccc([N+](=O)[O-])cc1 | 25% | – |
| CCCCN(N=O)C(=N)N[N+](=O)[O-] | 4.87% | – |
| CN1C(=O)C(O)N=C(c2ccccc2)c2cc(Cl)ccc21 (stereo not given) | 9.85% | – |
| C[C@H]1CNCCc2ccc(Cl)cc21 | -1.67% [at 35.3 µM] | – |
| O=S(=O)(O)C(F)(F)C(F)(F)C(F)(F)C(F)(F)F | -5% | – |
| S=C=NCc1ccccc1 | – | 55.5 µM (active) |
| CN(N=O)c1ccc([N+](=O)[O-])cc1 | -6.26% | – |
| COCC(C)N(C(=O)CCl)c1c(C)csc1C (stereo not given) | -2.99% | – |
| Cc1ccccc1CCl | -8.39% | – |
| CCOc1ccc(C(C)(C)COCc2cccc(Oc3ccccc3)c2)cc1 | 0.239% | – |
